# About 3,300 (8.5%) of roughly 39,000 compounds were called active. For the sample, actives were picked, then their nearest neighbours and some compounds at random.
# System: HepG2
# Test: cytotoxicity call (relative viability < 0.9)
# Details: 10 µM
row,SMILES,cytotoxicity call
1,CNC[C@H]1Oc2ccc(NS(=O)(=O)c3cn(C)cn3)cc2C(=O)N([C@@H](C)CO)C[C@H]1C,inactive
2,COc1ccc(NC(=O)Nc2ccc3c(c2)C(=O)N([C@H](C)CO)C[C@H](C)[C@@H](CN(C)CC2CCCCC2)OCCCC[C@H](C)O3)cc1,inactive
3,COc1ccc(S(=O)(=O)Nc2ccc3c(c2)C(=O)N([C@@H](C)CO)C[C@H](C)[C@@H](CN(C)S(=O)(=O)c2ccc(Cl)cc2)OCCCC[C@@H](C)O3)cc1,inactive
4,C[C@@H]1CN([C@H](C)CO)C(=O)Cc2cc(NC(=O)CCCCCC(=O)Nc3ccccc3N)ccc2O[C@@H]1CN(C)Cc1ccc(C(F)(F)F)cc1,active
5,Cc1c(C)n2c3c(=O)[nH]c(=O)n(C)c3nc2n1C,inactive
6,S=C1NCNCN1,inactive
7,COc1ccc(NC(=O)Nc2ccc3c(c2)C(=O)N([C@@H](C)CO)C[C@@H](C)[C@H](CN(C)S(=O)(=O)c2ccccc2)OCCCC[C@H](C)O3)cc1,inactive
8,COc1cccc(NC(=O)N[C@H]2CC[C@@H](CC(=O)N3CCOCC3)O[C@@H]2CO)c1,inactive
9,C[C@H]1CN([C@@H](C)CO)C(=O)c2cc(NS(=O)(=O)c3ccc(Cl)cc3)ccc2O[C@@H]1CN(C)Cc1ccc(C(F)(F)F)cc1,inactive
10,C[C@@H]1CN([C@H](C)CO)S(=O)(=O)c2ccc(C#CCC3CCCC3)cc2O[C@@H]1CN(C)C(=O)c1cnccn1,inactive
11,C[C@@H]1CN([C@@H](C)CO)C(=O)c2cc(NC(=O)c3ccccc3)ccc2O[C@@H](C)CCCCO[C@@H]1CN(C)S(=O)(=O)c1ccc(Cl)cc1,inactive
12,COc1ccc2c(c1)OCC(Cc1ccc(OC)c(OC)c1)C2=O (stereo not drawn),active
13,CC(C)NC(=O)Nc1ccc2c(c1)C(=O)N([C@H](C)CO)C[C@@H](C)[C@H](CN(C)Cc1ccc(Cl)c(Cl)c1)OCCCC[C@@H](C)O2,active
14,CCNC(=O)C[C@H]1CC[C@@H]2[C@H](COC[C@@H](O)CN2C(=O)Nc2c(C)noc2C)O1,inactive
15,Cc1cc2nc3c(=O)[nH]c(=O)nc-3n(C[C@@H](O)[C@@H](O)[C@@H](O)CO)c2cc1C,inactive
16,O=S(=O)(c1ccc(-n2cnnn2)cc1)N1CCNCC1,inactive
17,CC(C)NC(=O)Nc1ccc2c(c1)CC(=O)N([C@@H](C)CO)C[C@@H](C)[C@@H](CN(C)S(=O)(=O)c1cccs1)O2,active
18,C[C@@H]1CN([C@@H](C)CO)C(=O)c2cc(NC(=O)CCC(F)(F)F)ccc2O[C@H]1CN(C)Cc1ccc(Oc2ccccc2)cc1,inactive
19,O=C(O[C@@H]1O[C@H]2COC(=O)c3cc(O)c(O)c(O)c3-c3c(cc(O)c(O)c3O)C(=O)O[C@@H]([C@H]1O)[C@@H]2O)c1cc(O)c(O)c(O)c1,inactive

row,SMILES,cytotoxicity call
1,Nc1nc2nc[nH]c2c(=S)[nH]1 [listing 1 of 2 here],inactive
2,C[C@@H]1CN([C@@H](C)CO)C(=O)c2cccc(NC(=O)Nc3ccc4c(c3)OCO4)c2O[C@@H]1CN(C)Cc1ccc(-c2ccccc2)cc1,active
3,COc1ccc(S(=O)(=O)N(C)C[C@H]2OCCCC[C@H](C)Oc3ccc(NC(=O)NC4CCCCC4)cc3C(=O)N([C@@H](C)CO)C[C@H]2C)cc1,inactive
4,CO[C@@H]1CN(C)C(=O)c2ccc(NC(=O)C3CC3)cc2OC[C@H](C)N(C(=O)Cc2ccccn2)C[C@@H]1C,inactive
5,CC(C)NC(=O)Nc1ccc2c(c1)CC(=O)N([C@@H](C)CO)C[C@@H](C)[C@H](CN(C)S(=O)(=O)c1ccc(Cl)cc1)O2,inactive
6,CC(=O)N1[C@@H](CO)[C@H](c2ccccc2)[C@@H]1CNC(=O)CN1CCOCC1,inactive
7,COc1ccc(NC(=O)Nc2cccc3c2O[C@@H](CN(C)C(=O)Nc2cccc4ccccc24)[C@H](C)CN([C@@H](C)CO)C3=O)cc1,inactive
8,Nc1nc2nc[nH]c2c(=S)[nH]1 [listing 2 of 2 here],active
9,CCc1nc2c(OCC(=O)c3ccc(Cl)cc3Cl)cccn2c1N(C)C(=O)COc1ccccc1,active
10,Cc1noc(C)c1S(=O)(=O)N(C)C[C@@H]1Oc2ccc(N(C)C)cc2CC(=O)N([C@@H](C)CO)C[C@H]1C,inactive
11,C[C@@H]1CN([C@H](C)CO)C(=O)c2cc(NC(=O)Nc3ccc(F)cc3)ccc2O[C@@H](C)CCCCO[C@H]1CN(C)C(=O)Nc1ccc(C(F)(F)F)cc1,active
12,C[C@@H]1CCCCO[C@H](CN(C)CC2CCCCC2)[C@@H](C)CN([C@H](C)CO)C(=O)c2cc(NC(=O)NC3CCCCC3)ccc2O1,inactive
13,CC(C)NC(=O)N(C)C[C@H]1Oc2ccc(NS(=O)(=O)c3cccs3)cc2C(=O)N([C@H](C)CO)C[C@H]1C,inactive
14,COc1ccc(NC(=O)N(C)C[C@H]2Oc3c(NC(=O)CCCCCC(=O)Nc4ccccc4N)cccc3C(=O)N([C@@H](C)CO)C[C@H]2C)cc1,inactive
15,COc1cc2ccnc(CCCN)c2cc1OC,inactive
16,C[C@H](CO)N1C[C@H](C)[C@H](CN(C)C(=O)c2ccccn2)Oc2cc(C#Cc3ccc(F)cc3)ccc2S1(=O)=O,inactive
17,C[C@H]1CN([C@@H](C)CO)S(=O)(=O)c2ccc(C#Cc3ccncc3)cc2O[C@@H]1CN(C)S(=O)(=O)c1ccccc1,active
18,CO[C@H]1O[C@H](COC(=O)NCCCCCC(=O)NO)[C@@H](OC(=O)c2ccccc2)[C@H](OC(=O)Nc2ccccc2-c2ccccc2)[C@@H]1OC(=O)Nc1ccccc1-c1ccccc1,active
19,c1ccc([C@@H]2CCC[C@H](c3ccccc3)S2)cc1,inactive

row,SMILES,cytotoxicity call
1,C[C@H]1CCCCO[C@H](CN(C)C(=O)c2ccccc2)[C@@H](C)CN([C@@H](C)CO)C(=O)c2cc(NS(=O)(=O)c3ccc(Cl)cc3)ccc2O1,inactive
2,CCc1nnc(SCC(=O)OC)[nH]1,inactive
3,C[C@@H]1CCCCO[C@@H](CN(C)Cc2ccccc2)[C@H](C)CN([C@@H](C)CO)C(=O)c2cc(NC(=O)Nc3ccc(F)cc3)ccc2O1,inactive
4,CO[C@H]1O[C@H](CO)[C@@H](OC(=O)Nc2ccc3c(c2)OCO3)[C@@H]2OC(=O)[C@H](Cc3cccc(Br)c3)C/C=C/C[C@@H](Cc3cccc(Br)c3)C(=O)O[C@@H]12,inactive
5,O=C(O)c1oc2ccccc2c1CSc1ccc(Cl)cc1,inactive
6,Cc1cc(C(=O)Nc2cccc3c2O[C@@H](CN(C)Cc2ccncc2)[C@@H](C)CN([C@H](C)CO)C3=O)n(C)n1,inactive
7,CCOC(=O)CN1C(=O)c2ccccc2C1=O,inactive
8,C[C@H]1CN([C@@H](C)CO)C(=O)c2cc(NS(=O)(=O)c3ccccc3)ccc2O[C@H]1CN(C)S(=O)(=O)c1cccs1,inactive
9,Cc1ccc(S(=O)(=O)N(C)C[C@@H]2Oc3ccc(NS(=O)(=O)c4c(C)noc4C)cc3C(=O)N([C@H](C)CO)C[C@@H]2C)cc1,inactive
10,C[C@@H]1CN([C@@H](C)CO)C(=O)c2cc(NC(=O)Nc3cccc4ccccc34)ccc2O[C@@H](C)CCCCO[C@@H]1CN(C)Cc1ccc2c(c1)OCO2,inactive
11,C[C@H]1CN([C@@H](C)CO)C(=O)Cc2cc(NC(=O)CCCN(C)C)ccc2O[C@H]1CN(C)Cc1ccc(Oc2ccccc2)cc1,inactive
12,C[C@@H]1CN([C@@H](C)CO)C(=O)c2cc(NS(C)(=O)=O)ccc2O[C@H]1CN(C)Cc1ccc(C(F)(F)F)cc1,inactive
13,COc1ccc(S(=O)(=O)Nc2ccc3c(c2)CC(=O)N([C@H](C)CO)C[C@@H](C)[C@H](CN(C)S(=O)(=O)c2ccc(C)cc2)O3)cc1,inactive
14,C[C@@H]1CCCCO[C@@H](CN(C)S(=O)(=O)c2ccc(Cl)cc2)[C@H](C)CN([C@H](C)CO)C(=O)c2cc(NC(=O)c3ccccc3)ccc2O1,inactive
15,O=c1[nH][n+](-c2ccccc2)no1,inactive
16,Nc1nc(=O)[nH]cc1NC(=O)c1ccccc1,inactive
17,NCc1ccc(Br)s1,inactive
18,C[C@H]1CN([C@@H](C)CO)C(=O)Cc2cc(NC(=O)CCCCCC(=O)Nc3ccccc3N)ccc2O[C@@H]1CN(C)C(=O)Nc1cccc2ccccc12,inactive
19,CCOc1ccnc2c1c(=O)n(CC(N)=O)c(=O)n2C,inactive
